Where a name gives a salt, the structure may show the parent alone. ± gives the uncertainty stated by the source.
tested on: THP-1; assay: CD86 surface expression induction over DMSO control (% over DMSO); higher = stronger dendritic cell activation; details: exposure time: 24 h
Experimental: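 hCLAT-like CD54 and CD86 surface expression on THP1 cells after 24 h exposure at a single concentration (highest non-cytotoxic concentration, or 100-200 µM if not cytotoxic). Flow cytometry (iQue) was run on 5,000 live cells.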

| Compound | CD86 surface expression induction |
| --- | --- |
| C=CC(=O)OCCCCCCOC(=O)C=C [1,6-Hexanediol diacrylate] (100 µM) | 24.1 ± 16 |
| CCC1OCC(COc2ccc(Oc3ccccc3)cc2)O1 (stereo not given) [Diofenolan] (10 µM) | -18.9 ± 5.4 |
| Oc1c(I)cc(Cl)c2cccnc12 [Clioquinol] (100 µM) | 64.9 ± 88 |
| COc1ccc2cc(CCC(C)=O)ccc2c1 [Nabumetone] (100 µM) | -3.23 ± 4.6 |
| Oc1ccc2cc(SSc3ccc4cc(O)ccc4c3)ccc2c1 [6-Hydroxy-2-naphthyl disulfide] (100 µM) | 67.2 ± 57 |
| CC1COc2ccccc2N1C(=O)C(Cl)Cl (stereo not given) [Benoxacor] (10 µM) | 17.1 ± 5.4 |
| O=C(Oc1ccccc1)c1cccc(C(=O)Oc2ccccc2)c1 [Diphenyl isophthalate] (200 µM) | 1.84 ± 5.6 |
| CC(=O)Oc1ccc(C2(c3ccc(OC(C)=O)cc3)C(=O)Nc3ccccc32)cc1 [Oxyphenisatin acetate] (100 µM) | 6.01 ± 7.9 |
| C[n+]1cc2c3c(ccc2c2ccc4cc5c(cc4c21)OCO5)OCO3 [Sanguinarine] (10 µM) | 73.1 ± 11 |
| CCCCCCCCCCCCOCCO [2-(Dodecyloxy)ethanol] (200 µM) | 57 ± 59 |
| CCOc1ccc2nc(S(N)(=O)=O)sc2c1 [Ethoxzolamide] (200 µM) | -1.83 ± 4.6 |
| c1ccc2cc3c(ccc4ccccc43)cc2c1 [Benz(a)anthracene] (200 µM) | -20.1 ± 26 |
| CCOc1ccc2nc3cc(N)ccc3c(N)c2c1 [Ethacridine lactate monohydrate] (200 µM) | 42.2 ± 53 |
| O=C(O)Cc1cc(I)c(Oc2cc(I)c(O)c(I)c2)c(I)c1 [Tetrac] (100 µM) | 12.3 ± 2 |
| Cn1sccc1=O [2-Methyl-4-isothiazolin-3-one hydrochloride] (10 µM) | -16.2 ± 4.7 |
| O=[N+]([O-])c1cc(Cl)c(Cl)c(Cl)c1Cl [2,3,4,5-Tetrachloronitrobenzene] (10 µM) | -3.95 ± 2.5 |
| O=C(NS(=O)(=O)/C=C/c1cccs1)c1ccc(F)cc1Br (200 µM) | -2.46 ± 4 |
| Nc1ccc2cc3ccccc3cc2c1 [2-Aminoanthracene] (200 µM) | -10.7 ± 9.7 |
| Nc1ncn([C@@H]2O[C@H](CO)[C@@H](O)[C@H]2O)c(=O)n1 [5-Azacytidine] (10 µM) | -17.2 ± 5.3 |
| CC(C)c1ccc2oc3nc(N)c(C(=O)O)cc3c(=O)c2c1 [Amlexanox] (100 µM) | 8.56 ± 19 |

| Compound | CD86 surface expression induction |
| --- | --- |
| O=C1OC(OC(=O)c2cccnc2Nc2cccc(C(F)(F)F)c2)c2ccccc21 (stereo not given) [Talniflumate] (100 µM) | -7.81 ± 1 |
| CC(C)CCCCCCCOC(=O)c1ccc(C(=O)OCCCCCCCC(C)C)c(C(=O)OCCCCCCCC(C)C)c1 [Triisodecyl trimellitate] (163 µM) | -10.7 ± 1.8 |
| Cc1ccc(O)c2ncccc12 [Tiliquinol] (10 µM) | 43.2 ± 60 |
| C#CCN(C)CCCOc1ccc(Cl)cc1Cl [Clorgyline hydrochloride] (100 µM) | -4.71 ± 3.7 |
| CC(C)(C)c1ccc(C(=O)CCCCl)cc1 [4'-Tert-butyl-4-chlorobutyrophenone] (100 µM) | -2.04 ± 0.44 |
| O=C(O)c1cc(O)c2ccccc2c1O [1,4-dihydroxy-2-naphthoic acid*] (10 µM) | 290 ± 51 |
| CN(C)c1ccc(C(=C2C=CC(=[N+](C)C)C=C2)c2ccccc2)cc1 [Malachite green oxalate*] (10 µM) | 195 ± 53 |
| CCCSS/C(CCO)=C(/C)N(C=O)Cc1cnc(C)nc1N [Prosultiamine] (10 µM) | -13 ± 4.4 |
| Cc1ccc2c(c1[N+](=O)[O-])C(=O)c1ccccc1C2=O [2-Methyl-1-nitroanthraquinone] (10 µM) | 7.64 ± 3.5 |
| Cc1occc1S [2-Methyl-3-furanthiol] (200 µM) | 33 ± 9.3 |
| CC1=C(/C=C/C(C)=C\C=C\C(C)=C\C(=O)O)C(C)(C)CCC1 [9-cis Retinoic acid] (100 µM) | 5.14 ± 16 |
| CCN(CC)CCSC(=O)C(c1ccccc1)c1ccccc1 [Thiphenamil] (200 µM) | 107 ± 65 |
| COC(=O)Nc1nc2cc([S+]([O-])c3ccccc3)ccc2[nH]1 (stereo not given) [Oxfendazole] (100 µM) | 13.3 ± 2.3 |
| O=C(O)c1cn(C2CC2)c2cc(N3CCNCC3)c(F)cc2c1=O [Ciprofloxacin] (100 µM) | -5.55 ± 6.9 |
| CCCCCCCCN [n-Octylamine] (100 µM) | -6.07 ± 0.55 |
| O=c1cc(-c2ccccc2)oc2ccccc12 [Flavone] (200 µM) | 16.4 ± 4.7 |
| CCN(CC)c1ccc(C(=O)c2ccccc2C(=O)O)c(O)c1 [2-[4-(Diethylamino)-2-hydroxybenzoyl]benzoic acid] (10 µM) | -12.1 ± 11 |
| O=C(NS(=O)(=O)/C=C/c1ccccc1)c1ccc(F)cc1Cl (200 µM) | -3.08 ± 4.4 |
| Clc1nc(C(Cl)(Cl)Cl)c(Cl)c(Cl)c1Cl [2,3,4,5-Tetrachloro-6-(trichloromethyl)pyridine] (10 µM) | -11.6 ± 6.2 |
| O=C(N/N=C/c1ccccc1O)c1ccncc1 [Salinazid] (10 µM) | 7.77 ± 2.8 |
